Reference: PubChem BioAssay (Tox21)
Unmarked numbers belong to inactive results. The source made the active and inactive calls. Calls come from the whole dose curve; as a rule, active = well fitted curve in the direction sought with a large enough effect in the repeat runs; inconclusive = weak or mixed curves; inactive = flat fitted curve, though single readings scatter.

test: qHTS assay to test for compound auto fluorescence at 535 nm (green) in HEK293 cell free culture (AID 720682); details: cell-free medium, green autofluorescence 485/535 nm, hits give high values; series mostly up to 91.3 µM; activity change: at the top concentration
Text: U.S. Tox21 Program National Center for Advancing Translational Sciences [NCATS] NIH Chemical Genomics Center [NCGC] U.S. Environmental Protection Agency [EPA] National Institutes of Environmental Health Sciences [NIEHS] National Toxicology Program [NTP] U.S. Food and Drug Administration [FDA] Tox21 Assay Overview: Compound auto fluorescence often interferes with screening of the compound library against various biological targets and signaling pathways. Some of these compounds may have fluorophoric properties. Such properties may interfere with the assay outputs resulting in false positives and/or negatives. To decrease such complications and ensure the compound activities are relevant in terms of biological response, the Tox21 10K compound library was screened for auto fluorescence. From the fluorophores used as reporter signals in our screening assays, the auto fluorescence equivalencies of compounds against three fluorophores have been evaluated: Triamterene, Fluorescein and Rose Bengal sodium for blue, green and red fluorescence, respectively. The fluorescence intensities were measured using Excitation/Emission wavelengths at 405/460nm, 485/535nm and 540/590nm for blue, green and red labels, respectively. This assay includes the green fluorescence data.
Tox21 Assay Protocol Summary: 5 uL of culture medium (DMEM containing 10% FBS) per well was dispensed into black wall/clear bottom 1536-well plates using a Multidrop Combi Dispenser (ThermoFisher Scientific, Waltham, MA). After 23 nL compound or DMSO vehicle was transferred into assay plate by a pintool work station (Kalypsys, San Diego, CA), fluorescence intensities in the assay plates were measured by an Envision (PerkinElmer, Shelton, CT) plate reader using three labels for measuring blue, green and red fluorescence at […] 460, 535 and 590nm respectively.
% is set by controls: 0 for no effect and ±100 for the full control effect.

Compared with `ClC1(Cl)C2(Cl)C3(Cl)C4(Cl)C(Cl)(Cl)C5(Cl)C3(Cl)C1(Cl)C5(Cl)C24Cl` (stereo not given), `COP(=S)(OC)Oc1nc(Cl)c(Cl)cc1Cl` is higher in “activity change” value: -0.227% for the first, -0.123% for the second.

Compared with `CC(=O)[O-].CC(=O)[O-].CC(=O)[O-].[Cr+3]`, `CC(=O)[O-].CC(=O)[O-].[Co+2]` is higher in “activity change” value: -0.0306% for the first, 0.0106% for the second.

Going from `CCOP(=S)(OCC)Oc1cc(C)nc(N(CC)CC)n1` to `CCO/N=C(\CC)C1=C(O)CC(c2c(C)cc(C)cc2C)CC1=O` (stereo not given), the “activity change” value falls from -0.0291% to -0.101%.

Going from `CCC[CH2][Sn]([CH2]CCC)([CH2]CCC)[CH2]CCC` to `C=C(C)C(=O)[O][Sn]([CH2]CCC)([CH2]CCC)[CH2]CCC`, the “activity change” value rises from -0.0158% to 0.0443%.

First: CCn1cc[n+](C)c1 (tested in a mixture with another compound)
Second: CN(C)c1ccc(N)cc1
The “activity change” value of the first is lower: 0.016% for the first, 0.0282% for the second.

Going from `CCC(C)c1cccc(C(C)CC)c1O` (stereo not given) to `CCOC(=O)Cc1ccccc1`, the “activity change” value rises from -0.0569% to 0.0763%.

Going from `CO/N=C(/C1=NOCCO1)c1ccccc1Oc1ncnc(Oc2ccccc2Cl)c1F` to `COC(=O)N(OC)c1ccccc1COc1ccn(-c2ccc(Cl)cc2)n1`, the “activity change” value falls from 0.0058% to -0.0081%.

Going from `CN1CCc2cc3c(cc2C1O)OCO3` (stereo not given) to `Cc1cc2c3c(c1)C(c1ccccc1)=N[C@@H](NC(=O)c1ccncc1)C(=O)N3CC2`, the “activity change” value rises from 0.0137% to 0.113%.

Compared with `CC(=O)[O][Sn]([c]1ccccc1)([c]1ccccc1)[c]1ccccc1`, `N#Cc1c2ccccc2cc2ccccc12` is higher in “activity change” value: -0.058% for the first, -0.003% for the second.

Going from `CCN1CCC2(CC1)COc1cc3c(cc12)N(C(=O)c1ccc(-c2ccc(-c4nnc(C)o4)cc2C)cc1)CC3` to `c1csc(-c2ccc(-c3cccs3)s2)c1`, the “activity change” value falls from 0.0178% to -0.243%.

Going from `O.O.O.O=C([O-])[C@H]([O-])[C@@H]([O-])C(=O)[O-].O=C([O-])[C@H]([O-])[C@@H]([O-])C(=O)[O-].[K+].[K+].[Sb+3].[Sb+3]` to `Cc1c([N+](=O)[O-])c(C)c([N+](=O)[O-])c(C(C)(C)C)c1[N+](=O)[O-]`, the “activity change” value rises from -0.111% to 0.183%.

First: O=[N+]([O-])c1cccc2cccc([N+](=O)[O-])c12
Second: CCC(C)Nc1c([N+](=O)[O-])cc(C(C)(C)C)cc1[N+](=O)[O-] (stereo not given)
The “activity change” value of the first is lower: -0.195% for the first, 0.122% for the second.

Compared with `Oc1ccc(Cl)c(Cl)c1`, `C#CC1(O)CCCCC1` is lower in “activity change” value: -0.0349% for the first, -0.0565% for the second.

In the case of `[Cl-].[Cl-].[Cl-].[Yb+3]`, the “activity change” value is reported as 0.0332%.

`COc1ccc(Cc2nccc3cc(OC)c(OC)cc23)cc1OC` showed an activity change of -0.0465% [at 18.6 µM].

Going from `CC(C)NCC(O)c1ccccc1Cl` (stereo not given) to `Cc1ccc2cc3c(ccc4ccccc43)c3c2c1CC3`, the “activity change” value rises from 0.0095% [at 46 µM] to 0.0509% [at 46 µM].

First: CCCCN(CCCC)C(=S)[S-].CCCCN(CCCC)C(=S)[S-].[Ni+2]
Second: CCN(CC)CCN1C(=O)CN=C(c2ccccc2F)c2cc(Cl)ccc21
The “activity change” value of the first is higher: 0.0747% [at 46 µM] for the first, -0.185% [at 46 µM] for the second.

Compared with `Clc1cc(Cl)c(-c2cc(Cl)c(Cl)cc2Cl)cc1Cl`, `CC1=C2C[C@H]3[C@@H](CC=C4C[C@@H](O)CC[C@@]43C)[C@@H]2CC[C@]12O[C@@H]1C[C@H](C)CN[C@H]1[C@H]2C` is higher in “activity change” value: -0.0374% [at 46 µM] for the first, 0.115% [at 46 µM] for the second.

First: CN(C)CCc1c[nH]c2ccccc12
Second: CCCC[N+]1(C)CCCC1 (tested in a mixture with another compound)
The “activity change” value of the first is lower: 0.0268% [at 95.7 µM] for the first, 0.0621% [at 95.7 µM] for the second.

Compared with `CSSC`, `CCCCON=O` is higher in “activity change” value: -0.0209% [at 95.7 µM] for the first, 0.0955% [at 95.7 µM] for the second.

With `Clc1c(Cl)c(Cl)c(Cl)c(Cl)c1Cl` the activity change was 0.0009% [at 3.72 µM].

For `CN(C)C(=S)SSC(=S)N(C)C`, the outcome was “inactive”.
